From PubChem BioAssay
Rows were chosen to be rich in hits. Some 0.93% of all compounds tested hit in one or more screens of this group.
AGP1-GFP MLPCN: modulators of AGP1-GFP expression in yeast TOR pathway, primary screen, cell-based, multiplex flow cytometry, S. cerevisiae, MLPCN library; 3 h; GFP as percent of DMSO wells; GFP response vs DMSO, % at 10 µM; hit rate 0.02% among 320,000; AID 2066, 2009;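 active = GFP response relative to DMSO above a set limit, near screen average plus 3 SD, cut at about 150% in these data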;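 also: median GFP channel fluorescence of the gated AGP1 strain per well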
LAP4-GFP MLPCN: modulators of LAP4-GFP expression in yeast, primary screen, S. cerevisiae, multiplex flow cytometry, MLPCN library; 3 h; median GFP as percent of DMSO wells; GFP response vs DMSO, % at 10 µM; hit rate 0.34% among 320,000;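 active = GFP response vs DMSO above a set limit, about the screen mean plus 3 SD, cut at about 150% in these data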
MEP2-GFP yeast: modulators of MEP2-GFP levels in yeast, primary screen, S. cerevisiae, multiplex flow cytometry, MLPCN library | GFP response vs DMSO, % at 10 µM | hit rate 0.51% among 330,000 | AID 2016, 2009 | S. cerevisiae MEP2-GFP strain, 3 h; 100% = DMSO control level;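 active = GFP response versus DMSO above a set limit, roughly screen mean plus 3 SD, cut at about 180% in these data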;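 also: median GFP fluorescence of the barcode-gated MEP2-GFP cells per well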
CIT2 TOR yeast: modulators of CIT2-GFP expression in yeast, primary screen, S. cerevisiae, GFP fusion, multiplex flow cytometry, MLPCN library | GFP response vs DMSO, % at 10 µM | AID 2029, 2009 | S. cerevisiae CIT2-GFP strain, 3 h; 100 means same as DMSO wells | hit rate 0.065% among 320,000;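 active = GFP response relative to DMSO above a set limit, near the screen mean plus 3 SD, cut at about 150% in these data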;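 also: ratio of well median GFP fluorescence to mean of DMSO wells on the plate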
RPL19A TOR yeast: RPL19A-GFP expression modulators in yeast, primary screen, cell-based, S. cerevisiae, multiplex flow cytometry, MLPCN; S. cerevisiae RPL19A-GFP strain, 3 h; hits give low values; percent response vs DMSO, % at 10 µM; hit rate 0.3% among 330,000;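 active = percent response vs DMSO below 50%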;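 also: median channel GFP fluorescence of the barcoded RPL19A-GFP strain; ratio of sample median GFP to plate DMSO average so 100% = DMSO; lower means less RPL19A-GFP as with rapamycin TOR inhibition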
LAP4 cherry2: LAP4-GFP expression modulators in yeast, confirmation, cell-based, second cherry pick, flow cytometry; shares compounds with LAP4-GFP MLPCN; S. cerevisiae LAP4-GFP strain, 3 h; GFP response vs DMSO, % at 10 µM; hit rate 20% among 590;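 active = GFP signal as percent of the solvent control above about 150%, meaning raised reporter expression, limit read from the data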;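 also: ratio of well median GFP fluorescence to plate DMSO mean so 100% = DMSO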
MEP2-GFP pick2: modulators of MEP2-GFP levels in yeast, confirmation, S. cerevisiae, flow cytometry GFP, second cherry picks; shares compounds with LAP4-GFP MLPCN; GFP response vs DMSO, % at 10 µM; hit rate 10% among 590; AID 2622, 2010; S. cerevisiae MEP2-GFP strain, 3 h;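 active = GFP signal above 150% of the solvent control wells, that is a rise of more than half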;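 also: median channel GFP fluorescence of all gated yeast cells per well; ratio of median GFP to plate DMSO average so 100% = DMSO level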
RPL19A GFP CP2: RPL19A-GFP modulators in TOR pathway yeast, confirmation, cell-based, S. cerevisiae, flow cytometry, second cherry pick | S. cerevisiae RPL19A-GFP strain, 3 h; hits give low values; 100% means same as DMSO wells | GFP response vs DMSO, % at 10 µM | shares compounds with LAP4-GFP MLPCN | hit rate 3% among 590;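 active = under 65% GFP response relative to DMSO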;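 also: median GFP channel fluorescence per well over the all cells gate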
CIT2-GFP pick2: modulators of CIT2-GFP expression in yeast, confirmation, flow cytometry, second cherry pick, single plex; shares compounds with LAP4-GFP MLPCN; hit rate 8% among 590; GFP response vs DMSO, % at 10 µM; S. cerevisiae CIT2-GFP strain, 3 h; DMSO control wells read 100%; AID 2624, 2010;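 active = GFP response vs DMSO above about 150%, limit read from the data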;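 also: median green fluorescence per well over all gated yeast cells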
AGP1 GFP CP2: AGP1-GFP expression modulators, hit retest, confirmation, cell-based, flow cytometry, S. cerevisiae, cherry pick set 2 | 590 tested, under 10 active | shares compounds with LAP4-GFP MLPCN | percent response vs DMSO, % at 10 µM | S. cerevisiae AGP1-GFP strain, 3 h | AID 2643, 2010;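 active = over 150 percent of DMSO response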;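 also: median GFP channel fluorescence over all cells without mother daughter split; sample median GFP divided by mean DMSO control so 100% equals DMSO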
Yeast autofluor: compound autofluorescence in yeast s288c, dose response, artefact control for yeast TOR pathway GFP screen, s288c strain; shares compounds with LAP4-GFP MLPCN; S. cerevisiae s288c, 520 nm autofluorescence, flow cytometry, 3 h; hits give high values; zero means same as solvent-only cells; fluorescence change (kMESF span) at 33 µM; 610 tested, under 10 active;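 active = fluorescence span over the dose series, or activity score, above about 33, limit read from the data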
Starred values were filed as active, the others as inactive; ? = inconclusive; . = not tested or not shown; [ ] = another dose, or the depositor's remark.

SMILES	AGP1-GFP MLPCN	LAP4-GFP MLPCN	MEP2-GFP yeast	CIT2 TOR yeast	RPL19A TOR yeast	LAP4 cherry2	MEP2-GFP pick2	RPL19A GFP CP2	CIT2-GFP pick2	AGP1 GFP CP2	Yeast autofluor
COc1ccc(C(C)=O)cc1COC(=O)c1ccc2c(c1)OCO2	96.7	98.9	102.0	90.6	97.5	.	.	.	.	.	.
Cc1ccccc1CN(c1ccc(C(=O)NCc2cccnc2)cc1)S(C)(=O)=O	101.7	94.2	90.8	95.8	94.9	.	.	.	.	.	.
O=C(c1cc(F)ccc1F)N1CCC(N2CCC(C(=O)N3CCCC3)CC2)CC1	14.4	84.1	114.8	?	37.0*[may fluoresce violet]	.	.	.	.	.	.
NC(=O)c1ccccc1OCC(=O)NS(=O)(=O)c1ccc(Cl)cc1	99.0	95.9	97.2	85.6	96.6	.	.	.	.	.	.
CC(C)(CNC(=O)Cc1ccc(NS(=O)(=O)c2cccc(C(F)(F)F)c2)cc1)N1CCOCC1	107.9	105.2	102.6	99.8	97.7	.	.	.	.	.	.
C=CCn1c(C)c(C(C)=O)c(N2CCOCC2)nc1=S	28.5	93.3	161.7	105.9	65.0	99.2	97.8	98.9	109.9	95.4	.
COc1ccc(C(C)=O)cc1COC(=O)c1cnc(Cl)c(Cl)c1	72.9	99.5	134.8	90.9	63.7	114.2	125.8	97.8	108.5	108.0	.
CCOC(=O)/C(C#N)=N/Nc1ccccc1C(=O)O	106.0	101.0	108.3	105.5	109.5	.	.	.	.	.	.
CC[C@]1(c2ccccc2C)ON(c2ccccc2C(F)(F)F)C1=O	98.4	104.5	95.0	102.5	94.3	101.2	97.8	104.0	107.1	97.6	-0.1
CCCNc1nc(C)cc(-c2cc(C(=O)NC3CCCC3)on2)n1	84.8	155.7*	91.7	103.0	95.5	105.8	101.5	97.9	90.5	95.7	.
CCCNc1nc(-c2cc(C(=O)Nc3ccccc3)on2)cc(C(C)C)n1	92.4	115.0	107.0	97.9	98.0	100.2	99.6	94.2	96.0	104.4	.
N#C/C(N=Nc1ccccc1O)=N\Nc1ccccc1O	74.5	183.4*	91.7	76.6	97.1	138.5	109.8	100.4	109.7	90.2	.
O=C(CC(=O)c1ccccc1)Nc1ccc(Cl)cc1	106.0	127.3	121.5	102.8	114.1	100.0	103.2	103.0	91.6	98.1	.
CCS(=O)(=O)Nc1cccc(-c2ccc3nnc(-c4cccnc4)n3n2)c1	120.4	170.8*	87.9	100.9	79.5	99.0	103.2	100.4	101.8	100.1	.
Cc1ccc(CN2C(=O)[C@H]3Cc4c([nH]c5ccccc45)C(C)(C)N3C2=O)cc1	92.8	155.7*	97.9	86.6	104.0	102.9	101.5	98.3	101.8	96.2	.
O=c1c2ccccc2nc(/C=C/c2ccc([N+](=O)[O-])o2)n1CCCO	80.5	193.4*	229.8*	178.9*	104.5	300.0*	352.8*	143.3	274.8*	123.9	.
N#Cc1c(C(F)(F)F)cc(Cc2ccccc2)nc1SCC(=O)NCC(=O)O	108.7	112.3	99.1	102.1	100.2	.	.	.	.	.	.
CC1=NOC(=O)/C1=C\c1ccc(-c2cc(Cl)ccc2Cl)o1	54.9	167.4*	93.9	110.6	89.2	.	.	.	.	.	1.51
CCN1CCN(c2cc(C)c3cc(NC(=O)c4cccc(OC)c4)ccc3n2)CC1	48.6	99.5	153.9	90.3	59.9	102.2	96.1	100.6	118.2	98.8	.
COc1cc(NC(=O)c2cccc(C)c2)ccc1NC(=O)c1cc2ccccc2o1	99.3	90.8	113.3	101.3	107.0	.	.	.	.	.	0.1
CCOP(=O)(OCC)C(Nc1cccc([N+](=O)[O-])c1)c1ccc(N(C)C)cc1 (stereo not given)	77.1	103.0	103.5	86.0	85.9	.	.	.	.	.	.
Cc1c(C)c2cc(Cl)c(O)c(CN(C)C)c2oc1=O	22.9	94.1	129.4	?	67.0	.	.	.	.	.	.
Cc1noc(C)c1C(=O)Nc1ccc(F)cc1	109.9	123.1	97.0	92.8	103.0	.	.	.	.	.	.
COc1cc(/C=C2\CC/C(=C\c3cc(OC)c(O)c(OC)c3)C2=O)cc(OC)c1O	104.9	138.3	184.5*	125.9	97.5	146.2	141.4	111.2	165.1*	111.3	2.73
CCc1nc2ccccc2c(=O)n1NC(=O)c1c(O)c2cccc3c2n(c1=O)CCC3	58.5	92.6	83.3	81.0	57.2	114.2	129.3	63.8*	122.4	39.0	2.22
COc1ccc(N(C(=O)Cc2cccs2)C(C(=O)NC2CCCC2)c2ccncc2)cc1OC (stereo not given)	100.9	95.5	102.9	101.3	102.2	.	.	.	.	.	.
CCCc1nnc(NC(=O)c2c(O)c3cccc4c3n(c2=O)CCC4)s1	64.3	97.8	80.9	80.3	51.4	107.2	132.8	49.9*	127.9	47.1	3.84
COc1c(OC(C)=O)c(=O)n2c3ccccc3c3ccnc1c32	24.3	94.9	245.4*	93.0	48.0*	91.3	91.5	104.6	108.6	87.2	.
CCc1ccc(C(=O)/C=C/c2ccc([N+](=O)[O-])o2)cc1	78.3	215.4*	184.9*	155.4*	99.1	.	.	.	.	.	4.23
c1ccc(-c2csc(Nc3cccnc3)n2)nc1	93.9	114.5	104.3	95.2	94.5	99.0	104.8	101.9	101.8	99.4	0
